# The campaign covered roughly 69,000 compounds. About 1,000 (1.4%) showed an effect of 50% or more. The full list was thinned out, with strong results kept by preference.
# Tested on: Leishmania donovani
# Test: Leishmania intramacrophage assay
# Assay type: functional, organism-based
# Parameters: scale not given: in the data most compounds retested in dose-response had high values
structure (smiles),measurement,setting,value
CCc1nc(NCC(=O)N2CCOCC2)c2c(n1)c(C)nn2CC,Percent Effect,"30 µM, 30.03 µM",6.056%
Cc1cc(NC(=O)NCC(C)N2CCc3ccccc32)no1 (stereo not drawn),Percent Effect,"30 µM, 30.03 µM",27.07%
CN(Cc1cccnc1N)Cc1cccc2ncccc12,Percent Effect,"30.3 µM, […]",48.64%
CN(Cc1cccc(OCCO)c1)Cc1cccc2ncccc12,Percent Effect,"30.3 µM, […]",37.97%
CN(Cc1cccc(CCN)c1)Cc1cccc2ncccc12,Percent Effect,"30.3 µM, […]",68.5%
CN(CCCc1cnn(C)c1)C(=O)C1CCC(=O)N(C2CCCC2)C1 (stereo not drawn),Percent Effect,"30.3 µM, […]",11.37%
COCCN1CCC(CNC(=O)C2(S(C)(=O)=O)CCCC2)CC1,Percent Effect,"30.3 µM, […]",19.2%
COCCN(C)C(C(=O)O)c1ccc(F)c(C)c1 (stereo not drawn),Percent Effect,"30.3 µM, […]",7.085%
CC(C)NC(=O)C1CN(Cc2ccc(F)cc2)CC12CCOCC2.O=C(O)C(F)(F)F (stereo not drawn),Percent Effect,"30.3 µM, […]",44.53%
NC(CC1CCCC1)c1ccc(Oc2ccccc2)cc1 (stereo not drawn),Percent Effect,"30.3 µM, […]",99.72%
OC(CN1CCN(CC2CCCCC2)CC1)c1ccccc1 (stereo not drawn),Percent Effect,"30.3 µM, […]",24.85%
Cl.NC(CC1CCCC1)c1ccccc1 (stereo not drawn),Percent Effect,"30.3 µM, […]",14.4%
CC(C)N(C)Cc1cc(=O)n2c(n1)CN(S(=O)(=O)C1CC1)CCC2.O=C(O)C(F)(F)F,Percent Effect,"30.3 µM, […]",28.49%
CN1CCO[C@@H]2CN(C(=O)Cc3cccs3)CC[C@@H]2C1.O=C(O)C(F)(F)F,Percent Effect,"30.3 µM, […]",32.46%
CC(C)N1CCO[C@@H]2CN(C(=O)Cc3cccs3)CC[C@@H]2C1.O=C(O)C(F)(F)F,Percent Effect,"30.3 µM, […]",50.53%
CC(C)N1CCO[C@@H]2CN(C(=O)NCc3ccccc3)CC[C@@H]2C1.O=C(O)C(F)(F)F,Percent Effect,"30.3 µM, […]",17.12%
CCOC(=O)c1nnc2ccccc2c1N1CCN(CC)CC1,Percent Effect,"30.3 µM, […]",18.05%
COc1ccc(-n2ccnc2-c2cnc(N(C)C)nc2)cc1OC,Percent Effect,"30.3 µM, […]",25.02%
CCS(=O)(=O)c1ccc(N2CCC(N)CC2)cc1,Percent Effect,"30.3 µM, […]",63.99%
CCS(=O)(=O)c1ccc(N2CCC(NC(=O)CCC(C)C)CC2)cc1,Percent Effect,"30 µM, 30.03 µM",63.78%
CCNC(=O)NC1CCN(c2ccc(S(=O)(=O)CC)cc2)CC1,Percent Effect,"30.3 µM, […]",12.14%
CCS(=O)(=O)c1ccc(N2CCC(NC(=O)CC3CCCC3)CC2)cc1,Percent Effect,"30.3 µM, […]",22.19%
CCS(=O)(=O)c1ccc(N2CCC(NC(=O)C(C)SC)CC2)cc1 (stereo not drawn),Percent Effect,"30.3 µM, […]",27.86%
CCS(=O)(=O)c1ccc(N2CCC(NC(C)=O)CC2)cc1,Percent Effect,"30 µM, 30.03 µM",-2.976%
CC(=O)NCCNCc1cn(CCN2CCSCC2)nc1C,Percent Effect,"30.3 µM, […]",28.55%
CN1C[C@H]2CN(Cc3cccc(OC(F)(F)F)c3)CCN2C1=O,Percent Effect,"30.3 µM, […]",-1.989%
O=C(Cc1cc2c(cc1Br)OCCO2)NC1CCS(=O)(=O)C1 (stereo not drawn),Percent Effect,"30.3 µM, […]",5.517%
CC(=O)c1ccc(C(=O)N2C[C@@H]3CC[C@H](C2)N(Cc2ccccc2)C3)s1,Percent Effect,"30.3 µM, […]",9.144%
COc1cc(F)cc(CNC(=O)Nc2ccn(CC(F)F)n2)c1,Percent Effect,"30.3 µM, […]",16%
Cc1cc2c(c(-c3c[nH]c(C)n3)c1)OC(CN)C2 (stereo not drawn),Percent Effect,"30.3 µM, […]",38.87%
Cc1cc2c(c(-c3cncc(C(=O)N4CCCC4)n3)c1)OC(CN)C2 (stereo not drawn),Percent Effect,"30.3 µM, […]",74.06%
NCC1Cc2cc(-c3cncc(C(=O)N4CCOCC4)n3)cc(Cl)c2O1 (stereo not drawn),Percent Effect,"30.3 µM, […]",7.347%
Cc1cc2c(c(-c3cnccn3)c1)OC(CN)C2 (stereo not drawn),Percent Effect,"30.3 µM, […]",26.74%
NCC1Cc2cc(-c3cncc(C(=O)N4CCCCC4)n3)cc(F)c2O1 (stereo not drawn),Percent Effect,"30.3 µM, […]",-28.1%
NCC1Cc2cc(Cl)cc(-c3cncc(C(=O)N4CCCCC4)n3)c2O1 (stereo not drawn),Percent Effect,"30.3 µM, […]",74.83%
CC(C)n1cc(N2CC(C(=O)N3CCN(C)CC3)CC2=O)cn1 (stereo not drawn),Percent Effect,"30.3 µM, […]",26.64%
O=C(c1cncc(Br)c1)N1CCCc2ccc(F)cc21,Percent Effect,"30.3 µM, […]",14.67%
CCc1c(C)nn(CC(=O)NC(C(=O)O)c2c(C)n[nH]c2C)c1C (stereo not drawn),Percent Effect,"30.3 µM, […]",12.75%
Cc1ccc(CN(C)Cc2cc(C3CC3)[nH]n2)c(O)n1,Percent Effect,"30.3 µM, […]",5.894%
Cc1nn(C)cc1S(=O)(=O)N[C@@H]1CC[C@@H](n2ccnc2C)[C@@H]1O,Percent Effect,"30.3 µM, […]",-29.93%
CN1CCC/C1=N\S(=O)(=O)c1ccc(NC(=O)c2ccco2)cc1,Percent Effect,30 µM,-21.5%
CCNC(=O)[C@@H]1C[C@H](NC(=O)c2cncnc2C)CN1Cc1ccsc1,Percent Effect,"30.3 µM, […]",37.2%
CCNC(=O)[C@@H]1C[C@@H](NC(=O)c2cccnc2O)CN1Cc1ccsc1,Percent Effect,"30 µM, 30.03 µM",19.61%
CCNC(=O)[C@@H]1C[C@@H](NC(=O)c2cnc[nH]c2=O)CN1Cc1ccsc1,Percent Effect,"30.3 µM, […]",54.56%
CC(=O)Cn1ncc(N2CCOCC2)cc1=O,Percent Effect,"30.3 µM, […]",4.61%
CCOc1ccc(CN2CCCC(c3cc4ncccc4[nH]3)C2)cc1 (stereo not drawn),Percent Effect,"30.3 µM, […]",54.07%
CC(=O)Nc1ccc(CN2CCCC(c3cc4ncccc4[nH]3)C2)cc1 (stereo not drawn),Percent Effect,"30.3 µM, […]",40.95%
Fc1ccc(CN2CCCC(c3cc4ncccc4[nH]3)C2)cc1 (stereo not drawn),Percent Effect,"30.3 µM, […]",-0.4017%
O=C(CC1NC(N2CCc3ccccc32)=NC1=O)Nc1ccc(Cl)cc1 (stereo not drawn),Percent Effect,"30.3 µM, […]",9.68%
Cc1nc(O)cc(CCNc2nccc(CCC(F)(F)F)n2)n1,Percent Effect,"30.3 µM, […]",19.16%
CC(Cn1ccnc1)NC(=O)N1CCN(Cc2ccncc2)CC1 (stereo not drawn),Percent Effect,30 µM,-0.977%
CC(Cn1ccnc1)NC(=O)N1CCN(Cc2ccsc2)CC1 (stereo not drawn),Percent Effect,30 µM,56.49%
CC(Cn1cccn1)NC(=O)N1CCN(Cc2ccsc2)CC1 (stereo not drawn),Percent Effect,"30.3 µM, […]",0.9675%
CN1C(=O)CC(C(=O)O)C12CCN(c1ccc3c(n1)CCCC3)CC2 (stereo not drawn),Percent Effect,"30.3 µM, […]",21.03%
CCn1ncnc1C(C)NC(=O)C1CCN(C2CCCCC2)CC1 (stereo not drawn),Percent Effect,"30.3 µM, […]",10.97%
CCn1ncnc1C(C)NC(=O)C1CCN(C(C)C)CC1 (stereo not drawn),Percent Effect,"30 µM, 30.03 µM",5.618%
CCn1ncnc1C(C)NC(=O)C1CCN(C(=O)COC)CC1 (stereo not drawn),Percent Effect,"30 µM, 30.03 µM",54.19%
CC(=O)NC(C)(C)C(=O)Nc1ncc(Cc2ccc(C)c(F)c2)s1,Percent Effect,"30 µM, 30.03 µM",11.96%
Cc1nn(C)cc1-c1ccnc(N(C)Cc2noc(C(C)C)n2)n1,Percent Effect,"30.3 µM, […]",19.89%
Cc1nn(C)c(C)c1-c1ccnc(N(C)Cc2noc(C(C)C)n2)n1,Percent Effect,"30.3 µM, […]",46.51%
Cc1nn(C)c(C)c1-c1ccnc(N(C)Cc2nc(C(C)C)no2)n1,Percent Effect,"30.3 µM, […]",52.75%
CCc1nc(CN(C)C2CCN(CCC(=O)N3CCCCC3)C2)no1 (stereo not drawn),Percent Effect,"30.3 µM, […]",22.94%
Fc1cnc(N2CCn3cc(CNc4ccccn4)nc3C2)nc1.O=C(O)C(F)(F)F.O=C(O)C(F)(F)F,Percent Effect,"30 µM, 30.03 µM",-20.21%
